# JMJD2A Tudor inh – inhibitors of human JMJD2A Tudor domain; AID 504339; 4.4% of 390,000 active; Potency, µM (titrated, usually from 114 µM), without a hit: at the top dose activity change, negative = inhibition, actives largely listed as inhibitors; AlphaScreen JMJD2A-Tudor / H3K4me3 peptide binding; further: on the % scale 0 is the no-effect control and ±100 the full control effect; nearly all actives have a fitted effect of over 50% in size
# Target sequence (O75164 whole entry, looked up, the tested form may be a part): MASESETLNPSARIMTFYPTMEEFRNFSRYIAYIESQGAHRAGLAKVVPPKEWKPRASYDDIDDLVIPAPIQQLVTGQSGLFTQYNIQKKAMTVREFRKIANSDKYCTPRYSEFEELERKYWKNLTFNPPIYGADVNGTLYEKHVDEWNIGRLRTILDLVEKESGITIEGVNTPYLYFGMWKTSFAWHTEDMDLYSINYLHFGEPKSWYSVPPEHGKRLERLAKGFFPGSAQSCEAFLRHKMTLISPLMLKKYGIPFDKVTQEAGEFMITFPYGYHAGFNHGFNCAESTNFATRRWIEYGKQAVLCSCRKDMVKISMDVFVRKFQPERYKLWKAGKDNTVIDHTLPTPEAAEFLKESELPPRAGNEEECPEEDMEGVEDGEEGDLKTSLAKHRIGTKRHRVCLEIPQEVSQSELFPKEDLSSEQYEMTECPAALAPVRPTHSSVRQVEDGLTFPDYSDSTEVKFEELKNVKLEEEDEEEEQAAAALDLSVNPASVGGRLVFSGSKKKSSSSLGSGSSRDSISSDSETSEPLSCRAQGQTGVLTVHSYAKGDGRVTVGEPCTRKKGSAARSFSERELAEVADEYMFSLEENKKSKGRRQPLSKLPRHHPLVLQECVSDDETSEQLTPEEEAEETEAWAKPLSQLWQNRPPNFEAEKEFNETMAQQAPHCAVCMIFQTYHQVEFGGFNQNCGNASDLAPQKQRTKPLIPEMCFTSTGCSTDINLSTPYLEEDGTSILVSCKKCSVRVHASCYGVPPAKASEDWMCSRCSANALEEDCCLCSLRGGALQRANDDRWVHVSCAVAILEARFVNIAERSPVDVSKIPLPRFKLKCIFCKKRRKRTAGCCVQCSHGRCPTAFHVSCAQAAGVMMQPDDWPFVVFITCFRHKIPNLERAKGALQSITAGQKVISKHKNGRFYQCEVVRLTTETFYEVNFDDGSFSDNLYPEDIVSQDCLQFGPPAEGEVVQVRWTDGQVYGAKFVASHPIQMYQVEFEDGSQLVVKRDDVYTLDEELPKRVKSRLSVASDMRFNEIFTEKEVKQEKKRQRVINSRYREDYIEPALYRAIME
# L3MBTL1 block – L3MBTL1 (human) inhibition; Potency, µM (highest dose often 57.1 µM), inactives show at the top dose activity, negative = inhibition, most hits filed as inhibitors; 0.66% of 230,000 active; AlphaScreen L3MBTL1–H3K9me1 peptide binding; Q9Y468; further: on the % scale 0 is the no-effect control and ±100 the full control effect; nearly all actives have a fitted effect of over 60% in size
#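 First, the protein-peptide complex forms for 30 min at room temperature (L3MBTL1 50 nM, biotinylated H3K9me1 peptide 75 nM). Next, compounds are pin-transferred and incubated 30 min. Finally, AlphaScreen beads are added and read after 30 min.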
# Sfp inh – blocks B. subtilis Sfp PPTase activity; Q9F4F7; Biochemical Sfp PPTase activity, qHTS; Potency, µM, for the others: largest response in the series, negative = inhibition, most hits filed as inhibitors; 3.5% of 310,000 active; AID 1490;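 further: the enzyme is Sfp with the accession as filed and its product quenches rhodamine fluorescence; 0% = enzyme reaction without inhibitor and -100% = no enzyme wells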
#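 Reaction rates are the 30-min fluorescence difference (ex 525, em 598 nm) in wells containing 15 nM Sfp, 5 uM rhodamine-CoA and 12.5 uM BHQ-2-YbbR at pH 7.6 with 10 mM MgCl2.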
# HP1b chromo inh – blocks HP1-beta chromodomain binding to methylated histone tails; 0.56% of 390,000 active; P83916; AlphaScreen HP1-beta / biotin-H3K9me3 peptide binding; Potency, µM (highest dose often 114 µM), for the others: top-dose activity change, negative = inhibition, most hits filed as inhibitors; further: nearly all actives have a fitted effect of over 70% in size
#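 HP1-beta protein (50 nM final) preincubated 30 min at room temperature with biotinylated H3(1-18)K9me3 peptide (50 nM) in PBS pH 7.4, 0.01% Tween-20, then compound added for 30 min. AlphaScreen streptavidin donor/nickel chelate acceptor beads (10 ug/mL final), 30 min dark, luminescence read.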
# G9a inh – inhibitors of human histone lysine methyltransferase G9a. Potency, µM (highest dose often 102 µM), for inactives: top-dose activity, negative = inhibition, usual class: inhibitors. AID 504332. G9a H3K9 monomethylation, AlphaScreen, 2 h. 8.8% of 350,000 active; further: on the % scale 0 is the no-effect control and ±100 the full control effect; nearly all actives have a fitted effect of over 75% in size
#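 G9a (20 nM) preincubated 15 min RT with compounds, then 500 nM biotinylated H3K9 peptide and 20 uM SAM added; 2 h RT reaction. Monomethyl-H3K9 product detected by AlphaScreen with anti-H3K9me1 antibody, streptavidin donor and anti-rabbit IgG acceptor beads.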
# BAZ2B block – blocks human BAZ2B | Q9UIF8 | AlphaScreen BAZ2B-H3K14Ac peptide displacement | Potency, µM (top dose mostly 114 µM), for inactives: at the top dose activity change, negative = inhibition, actives largely listed as inhibitors | 4.4% of 360,000 active | AID 504333; further: on the % scale 0 is the no-effect control and ±100 the full control effect; nearly all actives have a fitted effect of over 60% in size
#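 AlphaScreen luminescence quantifies BAZ2B engagement of H3K14Ac peptide; the protein and biotinylated peptide are both at 50 nM final, buffer PBS pH 7.4 with 0.01% Tween-20, all steps at room temperature.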
# * hit, by the source's call; ? = inconclusive; nt = not tested or not shown; ! = repeats disagree; [ ] = another dose, or the depositor's remark. Hits are enriched below; roughly 12% of the tested compounds scored in any of these assays. The call rests on the fitted dose curve; in most records, active means well fitted curve in the direction sought with a large enough effect; inconclusive means small, poorly fitted or top-dose-only effect, or another doubt; inactive means no such curve, though single readings can be large; an effect the other way counts as inactive or inconclusive. Potency means the concentration at half of the fitted maximal effect.
SMILES,JMJD2A Tudor inh,L3MBTL1 block,Sfp inh,HP1b chromo inh,G9a inh,BAZ2B block
c1ccc2c(N3CCOCC3)nc(-c3ccoc3)nc2c1,nt,nt,9%,nt,14%[0.501 µM],nt
O=C1C(Cl)=C(NC2CCc3ccccc32)C(=O)c2ncccc21 (stereo not drawn),nt,nt,45µM*,nt,nt,nt
CCN1C/C(=C\c2cccc([N+](=O)[O-])c2)C(=O)/C(=C/c2cccc([N+](=O)[O-])c2)C1,?,-4%,-1%,-30%,25µM*,?
COc1ccc(N/N=C(\C=N\O)C(=O)c2ccc(OC)cc2)cc1,?,nt,0%,-8%,50µM*,40µM*
COc1cc([N+](=O)[O-])ccc1NC(=O)CSc1nc2ccccc2n1-c1ccccc1,nt,-11%,-8%,nt,?,-35%
O=C(C1CC1)N1CCc2cc(Br)cc(S(=O)(=O)NCc3ccco3)c21,-26%,-6%,2%,12%,14%[59 µM],-27%
O=C(O)CN1C(=O)/C(=C\c2cc([N+](=O)[O-])ccc2OCc2ccccc2Cl)SC1=S,50µM*,nt,79µM*,?,35µM*,50µM*
Cc1cc(C(=O)N2CCN(C/C=C/c3ccccc3)CC2)no1,-1%,1%,-7%,23%,50µM*,-4%
OC(COc1ccccc1Cl)CN1CCN(CC(O)COc2ccccc2Cl)CC1 (stereo not drawn),-14%,-8%,-6%,-23%,-45%[59 µM],-32%
CCOC(=O)Cn1nnnc1CN(Cc1ccc(OC)cc1)Cc1cc2cc(C)cc(C)c2[nH]c1=O,-21%,-1%,35µM*,25%,22µM*,9%
CC[C@]1(C(=O)OC)[C@H]2C(=O)N(Cc3ccccc3)C(=O)[C@H]2[C@H]2CN=C(SCC3CC3)N21,79µM*,31%,nt,19%,nt,nt
Cc1ccc(NC(=O)CSc2ncc3c(n2)-c2ccccc2N(C)S3(=O)=O)c(Cl)c1,-9%,nt,nt,23%,-2%[59 µM],-4%
Clc1ccc(C(c2ccccc2)c2c[nH]c3ccccc23)s1 (stereo not drawn),3%,nt,nt,28%,9%[59 µM],-1%
COc1cccc(OC)c1OCCCOc1ccc(C)cc1Br,41%,52%,?,121%,31%[59 µM],87%
S=c1[nH]nc(Nc2cccc3ccccc23)s1,18µM*,-18%,40µM*,40µM*,0.32µM*,?
CC1CC(C)CN(C(=O)C(Cc2ccccc2)NC(=O)c2ccccc2)C1 (stereo not drawn),-11%,-2%,nt,17%,16%,3%
O=C(CC(=O)Nc1ccccc1C(=O)O)NNC(=O)Cc1ccccc1,?,40%,-21%,16%,nt,-11%
O=C(CSc1nc2ccccc2n1CCc1ccccc1)c1ccc(O)c(O)c1,7.9µM*,3.2µM*,50µM*,25µM*,nt,2.5µM*
O=C(C[C@H]1C[C@H](C(=O)N2CCOCC2)[C@@]2(CCC3CCCC3)c3[nH]c4cc(-c5ccco5)ccc4c3CCN2C1=O)NCc1ccco1,?,-22%,nt,-18%,nt,nt
C=C/C1=C/Cc2ccccc2[C@H](C[N+](=O)[O-])C(C(C)=O)(C(=O)OC)C1 (stereo partly drawn),nt,nt,0%,nt,nt,nt
COc1ccc(N2CCN(C(=O)CN(C)S(=O)(=O)c3cccs3)CC2)cc1,-12%,nt,12%,13%,50µM*!,-5%
COCC(C)NC(=O)CSc1nc2ccccc2n1CCc1ccccc1 (stereo not drawn),-3%,31%,-18%,28%,71µM*,35%
CCOC(c1cc(OC)cc([N+](=O)[O-])c1OC)C(C)C(OC)[C@@H](C)/C=C/CC(=O)OC (stereo partly drawn),nt,nt,3%,nt,nt,nt
CC(=O)Nc1ccc(S(=O)(=O)Nc2ccc3c(c2)OCO3)cc1,-6%,nt,20%,16%,9%,-4%
NC(=O)CC(NC(=O)Cc1cccc2ccccc12)c1ccc(NCc2ccc(F)c(F)c2)c([N+](=O)[O-])c1 (stereo not drawn),-24%,nt,-22%,32%,-15%[12.7 µM],-9%
CCN(CC)c1ccc(/C=C/c2ccc3ccc(OC)cc3[n+]2CC)cc1,13µM*,nt,-21%,?,25µM*,40µM*
c1ccc(N/N=C(\Cc2nc3ccccc3[nH]2)c2ccccc2)cc1,?,-7%,9%,-18%,1.4µM*,?
